# Compounds with a hit are over-represented: about 12% of the library has one in this group of screens.
# BAZ2B block: inhibitors of human BAZ2B bromodomain; Q9UIF8; AlphaScreen BAZ2B-H3K14Ac peptide displacement; Potency, µM (top dose mostly 114 µM), for the others: top-dose activity change, negative = inhibition, hits mostly inhibitors; hit rate 4.4% among 360,000; AID 504333; note: potency is the fitted concentration of half-maximal effect; % is set by controls: 0 for no effect and ±100 for the full control effect; nearly all actives have a fitted effect of over 60% in size
#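 AlphaScreen displacement: compounds (up to 110uM) incubated 30 min at room temperature with a preformed 50 nM BAZ2B/50 nM biotinylated H3K14Ac peptide complex in PBS pH 7.4 with Tween-20. Donor and acceptor beads at 10 ug/mL final added, 20 min light-protected before reading.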
# PLK1 PBD block: PLK1 (human) polo-box domain binding inhibition; AID 720504; P53350; Potency, µM, inactives show max response, negative = inhibition, most hits filed as inhibitors; hit rate 2.8% among 360,000; Plk1 PBD binding of FITC phosphopeptide, fluorescence polarization; note: potency is the fitted concentration of half-maximal effect; series mostly up to about 57 µM; % is set by controls: 0 for no effect and ±100 for the full control effect; nearly all actives have a fitted effect of over 65% in size
# PI5P4Ka inh: PI5P4K alpha (human) kinase inhibition; P48426; PI5P4Kalpha enzyme, ADP-Glo luminescence, 60 min; stronger effect = lower value; max response, %; hit rate 1.2% among 330,000; active = max response of -50% or lower; inconclusive = between -30% and -50%; inactive = -30% or higher; note: value at the top dose of about 77 µM; % is set by controls: 0 for no effect and ±100 for the full control effect
#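 Single end-point luminescence (ADP-Glo) quantified ADP from PI5P4Kalpha turnover; ATP 5 microM final, 1 h at RT, 0.1% CHAPS and 0.28 mM EGTA in HEPES pH 7.4.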
# JMJD2A Tudor: JMJD2A Tudor domain (human) inhibition; O75164; AlphaScreen JMJD2A-Tudor / H3K4me3 peptide binding; Potency, µM (titrated, usually from 114 µM), for inactives: top-dose activity change, negative = inhibition, hits mostly inhibitors; hit rate 4.4% among 390,000; AID 504339; note: potency is the fitted concentration of half-maximal effect; % is set by controls: 0 for no effect and ±100 for the full control effect; nearly all actives have a fitted effect of over 50% in size
# G9a inh: G9a (human) methyltransferase inhibition; G9a H3K9 monomethylation, AlphaScreen, 2 h; hit rate 8.8% among 350,000; Potency, µM (doses to about 102 µM), for the others: top-dose activity, negative = inhibition, actives largely listed as inhibitors; note: potency is the fitted concentration of half-maximal effect; % is set by controls: 0 for no effect and ±100 for the full control effect; nearly all actives have a fitted effect of over 75% in size
# Target sequence (Q96KQ7 913-1193 limits assumed): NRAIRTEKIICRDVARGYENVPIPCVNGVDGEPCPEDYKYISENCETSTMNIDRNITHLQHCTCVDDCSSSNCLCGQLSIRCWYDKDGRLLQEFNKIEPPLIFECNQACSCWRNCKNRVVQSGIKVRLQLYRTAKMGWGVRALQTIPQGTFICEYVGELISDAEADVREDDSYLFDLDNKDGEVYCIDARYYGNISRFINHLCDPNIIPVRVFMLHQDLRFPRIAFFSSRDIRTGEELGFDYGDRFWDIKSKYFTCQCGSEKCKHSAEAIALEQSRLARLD
#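 AlphaScreen read-out: biotin-H3K9 peptide (500 nM) methylation by 20 nM enzyme with 20 uM SAM, 2 h at room temperature after 15 min compound preincubation; anti-monomethyl H3K9 antibody plus donor/acceptor beads, 10 min dark.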
# HP1b binding inh: HP1-beta chromodomain-methylated histone interaction inhibition; Potency, µM (doses to about 114 µM), for the others: at the top dose activity change, negative = inhibition, actives largely listed as inhibitors; hit rate 0.56% among 390,000; AlphaScreen HP1-beta / biotin-H3K9me3 peptide binding; P83916; note: potency is the fitted concentration of half-maximal effect; nearly all actives have a fitted effect of over 70% in size
# Target sequence (P83916 whole entry, looked up): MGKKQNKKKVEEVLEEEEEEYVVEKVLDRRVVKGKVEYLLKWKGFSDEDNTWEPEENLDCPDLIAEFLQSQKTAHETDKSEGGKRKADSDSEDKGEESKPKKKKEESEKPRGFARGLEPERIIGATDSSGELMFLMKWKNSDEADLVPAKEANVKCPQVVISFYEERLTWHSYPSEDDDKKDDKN
#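 AlphaScreen: HP1-beta (50 nM) preformed 30 min with biotin-H3(1-18)K9me3 peptide (50 nM) in PBS pH 7.4, 0.01% Tween-20. Compound added for 30 min at RT, then streptavidin donor/nickel chelate acceptor beads (10 ug/mL) for 30 min.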
# * marks the source's active call; other numbers are inactive results; ? = inconclusive; . = no result given; [ ] = remark or other dose. Unless noted, calls come from the whole dose curve; as a rule, active = well fitted curve in the direction sought with a large enough effect; inconclusive = small, poorly fitted or top-dose-only effect, or another doubt; inactive = no such curve, though single readings can be large; an effect the other way counts as inactive or inconclusive.
SMILES,BAZ2B block,PLK1 PBD block,PI5P4Ka inh,JMJD2A Tudor,G9a inh,HP1b binding inh
CCOC(=O)CSC1=C(C#N)C(c2ccc(Cl)cc2)C(C(=O)OC)C(=O)N1 (configuration not stated),-7.4%,23.8µM*,.,-14.7%,?,-11.9%
Fc1ccc(CSc2ncnc3ccccc23)cc1,141.7%,26.7µM*,3.4,55.6%,73.8%[59 µM],55.9%
O=C(Nc1cccc2c1CCCC2)c1cc(C2CCCCN2S(=O)(=O)c2cccs2)on1 (configuration not stated),.,-11.2%,-0.5,.,.,.
COc1ccc(NC(=O)CCCN2C(=O)CCn3nc(-c4cn(C)c5ccccc45)cc32)cc1,-13.9%,.,.,-21.7%,-7.8%[59 µM],9.9%[57 µM]
COc1ccccc1N1CCN(/N=C/c2cccc(O)c2)CC1,70.8µM*,3.3%,0.3,-32.8%,-34.8%,6.0%
O=C(O)c1cccc(N2C(=O)c3cc([N+](=O)[O-])cc4cc([N+](=O)[O-])cc(c34)C2=O)c1,56.2µM*,8.44µM*,-73.1*,50.1µM*,.,?
COc1cc(C(=S)N2CCN(c3cccc(Cl)c3)CC2)ccc1O,44.7µM*,4.74µM*,?,63.1µM*,-4.9%[0.501 µM],7.08µM*
Cc1ccc(N=Nc2c(O)ccc3n[nH]nc23)cc1,?,0.2%,-59.9*,?,?,-1.9%
CN(C)CC(C(=O)c1ccccc1)c1ccccc1 (configuration not stated),10.7%,-10.6%,4.7,5.4%,-6.4%[12.7 µM],58.0%
CCOc1ccc(CCNC(=O)CN2C(=O)c3cccnc3Oc3ccc(Cl)cc32)cc1,-27.3%,4.3%,-0.1,-9.0%,-8.4%[59 µM],7.7%
NS(=O)(=O)c1ccc(NC(=O)COC(=O)CN2C(=O)C3CC=CCC3C2=O)cc1 (configuration not stated),-18.0%,-0.2%,2.5,6.0%,10.6%[12.7 µM],22.8%
Clc1ccc2nc(-c3cccs3)c(Nc3ccc4c(c3)OCCO4)n2c1,-1.2%,.,.,-3.4%,4.1%[59 µM],82.7%
COc1ccc([N+](=O)[O-])cc1/C=N/NC(=O)c1nonc1N,0.3%,-20.1%,-8.9,-19.6%,5.0%,19.1%
CC1=C(C(=O)OCc2ccccc2)C(c2ccc(Cl)cc2)NC(=O)N1CCCCCC(=O)O (configuration not stated),-8.2%,-18.7%,-10.1,-18.1%,-19.7%,14.9%
CNc1ccccc1C(C)(C)c1cc(-c2cccc(OC)c2)no1,-31.6%,4.3%,0.5,-14.0%,1.58µM*,31.8%
NC(=O)c1c(NC(=O)COC(=O)c2ccc(O)c(Cl)c2)sc2c1CCCC2,.,?,-55.3*,-13.3%,.,11.9%
CN(C)C/C(Cl)=C(\Cl)c1ccccc1,3.3%,?,2.2,-34.0%,14.1µM*,39.5%
O=C(NNc1ccccc1)Nc1cc(Cl)ccc1Cl,.,-7.6%,0.0,?,.,50.1µM*
O=C(Oc1cccc2cccnc12)c1cccc(-n2cnnn2)c1,?,-8.9%,0.7,-26.4%,5.62µM*,28.0%
COc1ccc(NC(=O)Nc2nnc(N3CCCC3)s2)cc1,-3.0%,.,.,-12.6%,-33.1%[59 µM],25.8%
Nc1c(-c2nc(-c3ccccc3Cl)no2)nnn1-c1ccccc1C(F)(F)F,3.6%,.,.,-11.0%,26.1%[59 µM],85.4%
Cc1ccc(/C=N/n2c(-c3ccncc3)n[nH]c2=S)cc1,-32.5%,-20.8%,-24.6,2.24µM*,1.41µM*,6.7%
CCCCC1(C)NC(=S)N2N1C(=S)NC2(C)CCCC (configuration not stated),79.4µM*,-0.4%,?,5.62µM*,1.78µM*,?
Brc1ccccc1/C=N/N1CCCCC1,?,-0.6%,6.6,?,-4.8%[2.33 µM],-28.8%
CN1Cc2c(N3CCOCC3)nc(SCCC#N)c(C#N)c2CC1(C)C,-3.5%,-9.7%,-0.6,-17.6%,4.9%[12.7 µM],5.1%
SMILES,BAZ2B block,PLK1 PBD block,PI5P4Ka inh,JMJD2A Tudor,G9a inh,HP1b binding inh
CCOc1ccc(S(=O)(=O)NCc2ccncc2)cc1NC(=O)c1ccccc1,2.7%,-6.9%,2.5,-14.4%,56.2µM*,15.2%
O=C(NC1CCCCCC1)C(=S)NC1CCCCC1,17.2%,?,4.3,-28.1%,35.5µM*,32.0%
Cc1ccc([N+](=O)[O-])c(-c2n[nH]c(=S)n2-c2cccc(Cl)c2)c1,-38.7%,-18.0%,-2.7,?,2µM*,6.8%
Cc1ccc(C)c(S(=O)(=O)N2CCN(C(=O)c3ccc(N4CCCC4)c([N+](=O)[O-])c3)CC2)c1,?,-0.3%,-7.1,?,31.6µM*,-10.4%
OC[C@@H]1CN(Cc2cccs2)C[C@H](n2cnc3c(NCc4ccc(F)cc4)ncnc32)O1,.,-4.2%,-18.6,.,.,.
O=C(Cn1cc(C(=S)N2CCOCC2)c2ccccc21)N1CCOCC1,3.2%,-13.8%,-3.0,3.0%,-0.9%[59 µM],23.7%
Cc1onc(-c2ccccc2)c1C(=O)Nc1sc2c(c1C#N)CCC(C)C2 (configuration not stated),-9.1%,-5.5%,.,-20.9%,?,26.5%
O=C(COc1ccc(Br)cc1)NCCCNC(=O)c1cnccn1,-1.6%,-10.1%,5.7,-7.5%,15.2%,21.4%
O=c1[nH]cnc2c1ncn2C1OC(CO)C(O)C1O (configuration not stated),.,-1.5%,-0.1,-7.6%,23.1%[59 µM],3.1%
O=C(O)C(Cc1ccc(Cl)cc1)Sc1nc2ccccc2[nH]1 (configuration not stated),-1.2%,?,-1.5,-2.1%,50.1µM*,-10.7%
Cc1ccc(O)c(NC(=O)c2nc3nc(C)cc(C(F)F)n3n2)c1,-1.1%,.,.,-14.1%,?,52.0%
CCC(=O)N(c1nnc(SCC(=O)Nc2sccc2C(N)=O)s1)C1CC1,.,-8.6%,?,.,.,.
Cc1ccc(OCC(O)CN2CCN(c3ccccn3)CC2)c(C)c1 (configuration not stated),-25.8%,-4.4%,9.0,-9.3%,50.1µM*,20.7%
S=c1[nH]ncn1/N=C/c1ccccc1,-8.2%,-7.9%,1.4,6.31µM*,26.0%[2.33 µM],42.2%
Cc1ccc(S(=O)(=O)N2CCN(C(=O)COC(=O)c3ccccc3OC(F)F)CC2)c(C)c1,.,-3.0%,7.5,-22.3%,.,16.5%
CSCC[C@H](NC(=O)C1CCN(S(=O)(=O)c2ccc(C)cc2)CC1)C(=O)NC1CCS(=O)(=O)C1 (some centres not stated),-3.7%,-10.4%,0.0,-14.4%,56.2µM*,22.9%

# Source: PubChem
